# Test results: PubChem BioAssay (NCI)
# The panel holds about 83,000 compounds, 20% with a hit somewhere; the sample as a whole holds those more often.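 Treatment: one concentration, 48 hours, 96-well format. Scoring: percent growth, with anything below 10 considered active.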 Activity calls are given as the source filed them.
# System: A498 renal
# Experiment: NCI-60 one-dose screen, 48 h (100 = growth as untreated, 0 = no growth, -100 = all killed)
# Conditions: 10 µM unless noted
# Protocol: Growth inhibition of the A498 human tumor cell line is measured as a screen for anti-cancer activity. Cells are grown in 96 well plates and exposed to the test compound for 48 hours. Compounds are tested at a single concentration, which is 10^-5 M for most compounds. The reported endpoint is percent growth (GI% or GIPRCNT), where numbers from 0 - 100% represent growth inhibition, and numbers from -100% - 0 represent cell death. For example, a value of 40 represents 60% growth inhibition. A value of 0 means no net growth occurred over the course of the experiment. A value of -40 indicates 40% of cells at the beginning of the experiment died by the end of the experiment. A value of -100 means all cells are dead at the end of the experiment.
# NCI-60 Human Tumor Cell Lines Screen was performed using the standard one-dose NCI protocol, which is described in more detail at https://dtp.cancer.gov/discovery_development/nci-60/default.htm.
# Compounds with GIPRCNT values below 10 were considered active. Activity score was based on GIPRCNT using the following formula: […]
# Score is 0 for GIPRCNT values of 100 or above, 50 for GIPRCNT values of 0, and 100 for GIPRCNT values of -100.
row,SMILES,growth
1,COc1ccc(N2C(=O)c3cc(OC)c(OC)cc3NC2SCc2ccccc2)cc1 (stereo not given),107% (inactive)
2,O=S(=O)(Nc1ccc(-n2cnc3cc(-c4ccc(O)cc4)ccc32)cc1)C1CC1,66% (inactive)
3,CC(=O)Nc1ccc(NC(=O)Nc2cccc(-c3nc(-c4ccc(NC(=O)c5cccs5)cc4Cl)no3)c2)cc1C(F)(F)F,-87.9% (active)
4,CC1(C)CC[C@]2(C(=O)N3CCCN(CC#N)CC3)CC[C@]3(C)C(=CC[C@@H]4[C@@]5(C)CC[C@H](O)C(C)(C)[C@@H]5CC[C@]43C)[C@H]2C1,39.8% (inactive)
5,CCCCCc1ccc(S(=O)(=O)N(C(C)=O)c2cccc(-c3csc(N(CCN4CCN(C)CC4)C(C)=O)n3)c2)cc1,71.1% (inactive)
6,CCN(CC)CCCC(C)NCC(=O)NC(c1ccc2c(c1)OCO2)c1cc(Cl)c2cccnc2c1O (stereo not given),81.1% (inactive)
7,O=C1c2c(c3c4cc(Br)ccc4[nH]c3c3ccc4ccccc4c23)C(=O)N1CCN1CCNCC1,97.1% (inactive)
8,O=S(=O)(NCCCNc1nccc(-n2cnc3ccccc32)n1)c1ccc(F)cc1,70.6% (inactive)
9,COc1ccc(OC)c([C@H]2c3[nH]c4ccccc4c3C[C@H]3C(=O)N(CCCCCCC(=O)NO)CC(=O)N23)c1,102% (inactive)
10,COc1cc(/C=N/n2cnc3oc(-c4ccccc4)cc3c2=N)cc(CN2CCN(C)CC2)c1O,72.2% (inactive)
11,CCOC(=O)/C(F)=C/C1CC1CCc1cccc(C(F)(F)F)c1 (stereo not given),93.7% (inactive)
12,O=C(Nc1cccc(-c2nc(-c3ccc(NC(=O)c4cccs4)cc3Cl)no2)c1)Nc1ccc(NC(=O)C2CC2)c(C(F)(F)F)c1,-89% (active)
13,CN(c1ccc(Cl)cc1)S(=O)(=O)c1ccc(-c2cnc(C3CC3)o2)cc1,12.8% (inactive)
14,Cc1cc(=O)n2nc(-c3c[nH]c4ccccc34)sc2n1,95.1% (inactive)
15,CC(C)=CCc1c(O)c(CC=C(C)C)c2c(c1O)C(=O)C1=C[C@@H]3C[C@H]4C(C)(C)O[C@@](C/C=C(\C)C(=O)O)(C3=O)[C@@]14O2,-31.6% (active)
16,ClC(Cl)c1nc(-c2cccs2)n2nc(-c3ccccc3)cc2n1,-78.5% (active)
17,O=C(/C=C1\C=CN(CCCCO)c2ccccc21)n1ccc2ccccc21,117% (inactive)
18,COc1ccc([C@@H]2[C@@H](O)C(=O)N2c2cc(OC)c(OC)c(OC)c2)cc1,-20.8% (active)
19,COc1cc2cc(Oc3ccc(NC(=O)Nc4cc(C(F)(F)F)cc(C(F)(F)F)c4)cc3)c(C)nc2cc1OCCN(C)C,113% (inactive)
20,O=S(=O)(NC1CC2CCC1C2)c1ccc2c(c1)C(=NO)c1cc(S(=O)(=O)NC3CC4CCC3C4)ccc1-2 (stereo not given),89.4% (inactive)

row,SMILES,growth
1,CS(=O)(=O)c1ccc2c(c1)c1c(n2S(=O)(=O)c2ccc(Cl)cc2)CCCC1,-11.2% (active)
2,N#C/C(=C\c1ccc(-c2ccc(F)cc2)o1)C(=O)Nc1ncc(Cc2ccc(Cl)cc2Cl)s1,72.1% (inactive)
3,C=C(C)C(=O)O[C@H]1C[C@@]2(C)OC(=CC2=O)/C(C)=C\[C@H]2OC(=O)C(=C)[C@H]12,21% (inactive)
4,O=C1c2c(O)cc(O)cc2O[C@@H](c2ccc(O)cc2)[C@@H]1c1c(O)cc(O)c2c(=O)cc(-c3ccc(O)c(O)c3)oc12,120% (inactive)
5,COc1cc(/C=C2\SC(=O)NC2=O)ccc1OCC(=O)Nc1ccc(C(=O)/C=C/c2cc3ccccc3nc2Cl)cc1,111% (inactive)
6,COC(=O)[C@@]1(C)CC[C@]2(C)CC[C@]3(C)C(=CC(=O)[C@@H]4[C@@]5(C)Cc6c(n(CC#CCN7CCN(C)CC7)c7ccccc67)C(C)(C)[C@@H]5CC[C@]43C)[C@@H]2C1,112% (inactive)
7,Nc1ccc(-c2nnc(SCc3ccc(O)c4ncccc34)n2-c2ccccc2)cc1,15.8% (inactive)
8,CCCC(=O)NC(c1cccnc1)c1cc(C(C)=O)c2cccnc2c1O (stereo not given),56.6% (inactive)
9,COC(=O)c1c(C(=O)OC)c2n(CC(=O)Nc3cccc4cccnc34)c3ccccc3n2c1C(=O)c1ccc(C)cc1,105% (inactive)
10,Oc1ccc(CSc2nnc(-c3ccncc3)n2-c2ccccc2)c2cccnc12,44% (inactive)
11,CS(=O)c1nccc(-c2c(-c3ccc(F)c(OCc4ccc(F)cc4)c3)nc3sccn23)n1 (stereo not given),88.2% (inactive)
12,CC(=O)Nc1cccc(-n2cnc3cc(-c4ccc(O)cc4)ccc32)c1,-32.6% (active)
13,COc1cnc2c(c1)C(=O)c1c-2n(CCCn2ccnc2)c(=O)c2cc(OC)c(OC)cc12,17.8% (inactive)
14,COc1cc2cc(Oc3ccc(NC(=O)Nc4cccc(C(F)(F)F)c4)cc3)c(C)nc2cc1OCCN(C)C,106% (inactive)
15,COc1cc(C2=NN(C(C)=O)C(c3ccc(N4CCOCC4)cc3)C2)cc(OC)c1OC (stereo not given),78.7% (inactive)
16,NS(=O)(=O)c1ccc(Nc2nc(N/N=C/c3ccc(C(F)(F)F)cc3)nc(Nc3ccccc3)n2)cc1,39.6% (inactive)
17,O=C(Cn1cc(CN2C(=O)c3ccc([N+](=O)[O-])cc3C2=O)nn1)Nc1ccccc1Br,101% (inactive)
18,O=C(Nc1cccc(-c2nc(-c3ccc(NC(=O)c4cccnc4)cc3Cl)no2)c1)Nc1ccc(NC(=O)C2CC2)c(C(F)(F)F)c1,-69.6% (active)
19,O=C(Nc1cc(Cl)cc(Cl)c1)Nc1ccc2oc(=O)ccc2c1,-8.24% (active)
20,O=C(Cn1cc(CN2C(=O)c3ccc([N+](=O)[O-])cc3C2=O)nn1)Nc1ccc(F)cc1Cl,85.8% (inactive)
